Pf growth 48h – P. falciparum growth inhibition at 48 hours (one generation); P. falciparum luciferase growth in erythrocytes, 48 h; Potency, µM (titrated, usually from 28.7 µM), hits mostly inhibitors; 310,000 tested, 5.9% active
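Luciferase-expressing P. falciparum in infected erythrocytes (2% hematocrit, 0.1% parasitemia final) in RPMI 1640/0.5% Albumax were exposed to compound for 48 hours at 37 C, 5% CO2; growth read as luminescence.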
LmPK inhibitor – blocks Leishmania mexicana pyruvate kinase activity | Q27686 | purified LmPK, Kinase-Glo ATP luminescence, 1 h | Potency, µM (series often up to 57.5 µM), hits mostly inhibitors | 290,000 tested, 0.37% active | AID 1721
Target sequence (Q27686 whole entry, looked up): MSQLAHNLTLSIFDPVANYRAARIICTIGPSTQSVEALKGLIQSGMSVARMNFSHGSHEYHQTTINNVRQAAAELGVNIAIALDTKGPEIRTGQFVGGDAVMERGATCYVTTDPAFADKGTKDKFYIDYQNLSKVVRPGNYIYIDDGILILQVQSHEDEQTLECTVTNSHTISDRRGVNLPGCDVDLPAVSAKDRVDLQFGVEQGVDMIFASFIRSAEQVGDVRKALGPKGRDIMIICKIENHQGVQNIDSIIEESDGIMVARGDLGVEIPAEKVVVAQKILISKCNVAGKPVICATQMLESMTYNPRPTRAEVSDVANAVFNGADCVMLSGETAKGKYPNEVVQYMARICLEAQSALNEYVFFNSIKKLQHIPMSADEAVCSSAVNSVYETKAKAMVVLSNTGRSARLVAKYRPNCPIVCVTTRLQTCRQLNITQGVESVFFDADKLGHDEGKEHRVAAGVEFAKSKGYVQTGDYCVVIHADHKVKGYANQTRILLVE
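Purified LmPK (0.1 nM) with 0.5 mM PEP and 0.1 mM ADP in imidazole buffer pH 7.2 with MgCl2/KCl, 1 h at room temperature. ATP formed was read by luciferase luminescence and normalized to no-enzyme and uninhibited controls.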
Cycloheximide cs – counter-screen for Shiga toxin inhibitors: cycloheximide protein synthesis inhibition. max response, %. cell reporter, cycloheximide protein synthesis inhibition counterscreen. 300,000 tested, 12% active. AID 2314; in the data active = max response mostly above about 13%, no sharp cut-off; inactive = mostly below about 14%; note: read at 38.3 µM for the half of the compounds with a filed dose
Shiga toxin inh – inhibitors of Shiga toxin in Vero cells | Vero cells, Shiga toxin protein synthesis inhibition reporter | inhibition, % at 38.7 µM | 290,000 tested, 9.2% active; in the data active = inhibition mostly above about 28%, no sharp cut-off; inactive = mostly below about 43%
Pf growth 96h – P. falciparum growth inhibition at 96 hour, primary screen for plastid delayed-death inhibitors; P. falciparum luciferase reporter growth, 96 h; Potency, µM (series often up to 28.7 µM), usual class: inhibitors; 320,000 tested, 6.9% active; AID 504834
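Cell-based qHTS: luciferase-tagged P. falciparum in erythrocytes (2% hematocrit, 0.05% parasitemia final) incubated with compounds for 96 hours, 37 C, 5% CO2; luciferase detection reagent then added and luminescence measured.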
Large screens that a line does not name were inactive. Sampled rows, rich in hits. Any-hit rate of the full collection: about 22%. Unless noted, calls come from the whole dose curve; as a rule, active = well fitted inhibition curve with a large enough effect; inconclusive = small, poorly fitted or top-dose-only effect, or another doubt; inactive = no such curve, though single readings can be large or run the other way.

COC(=O)CCc1sc(Nc2ccccc2)nc1-c1ccc(OC)cc1	Cycloheximide cs 23, Shiga toxin inh 91
CCCNC(=O)Cn1c(=O)n(C)c2ccccc21	none
N#CCCn1cc(C(=O)N2CCOCC2)c(-c2ccc3c(c2)OCCO3)n1	none
Fc1ccccc1NC(=S)NCc1ccc2c(c1)OCO2	Pf growth 96h inconclusive
Cc1cc(C)c(S(=O)(=O)N2CCC(C(=O)NCc3ccc(Cl)cc3Cl)CC2)c(C)c1	none (no result: Pf growth 48h)
OC1(c2ccc(OC(F)F)cc2)CSC(=Nc2cccnc2)N1C1CC1 (stereo not drawn)	Pf growth 48h inconclusive, Pf growth 96h inconclusive
COc1ccccc1NC(=O)c1ccc(-n2cccn2)c([N+](=O)[O-])c1	none
O=S(=O)(c1ccc(F)cc1)N1CCN(C(=S)NCC2CCCO2)CC1 (stereo not drawn)	Pf growth 48h 2.62µM, Pf growth 96h 2.08µM (no result: LmPK inhibitor, Cycloheximide cs, Shiga toxin inh)
Cc1cccc(Cn2c(=O)c3c(nc4n3CCN4Cc3ccco3)n(C)c2=O)c1	Pf growth 48h 9.28µM, Pf growth 96h 5.86µM
Cc1ccc(CNC(=O)Cn2ncn3cccc3c2=O)cc1	Cycloheximide cs 21, Shiga toxin inh 23
Cc1cccc2cc(/C=C/C(=O)c3ccco3)c(Cl)nc12	Pf growth 48h inconclusive, Cycloheximide cs 12
COc1ccc(S(N)(=O)=O)cc1C(=O)NC1CCCc2ccccc21 (stereo not drawn)	none
CCOC(=O)CSc1nc2c(sc3ccc([N+](=O)[O-])cc32)c(=O)n1Cc1ccco1	Pf growth 48h 6.57µM, Cycloheximide cs 31.6, Shiga toxin inh 42.6
COc1cccc(C(=O)NCCOc2cc(C)cc(C)c2)c1	Pf growth 96h inconclusive
Cc1ccc(C(=O)N/N=C/c2ccc3c(c2)OCO3)o1	LmPK inhibitor inconclusive, Cycloheximide cs 63, Shiga toxin inh 60
CCc1ccc(/C=C/c2c[nH]c3ccccc23)[n+](CC)c1	Pf growth 48h 0.21µM, Pf growth 96h 0.074µM
CC(=O)Nc1ccc2nc(NC(=O)COc3ccccc3)sc2c1	none
O=[N+]([O-])c1cccc(/C=N/N2CCN(Cc3ccccc3)CC2)c1	Cycloheximide cs 27, Shiga toxin inh 83, Pf growth 96h inconclusive
Cc1cc(C)n2c(SCC(=O)Nc3cc(C)on3)nnc2n1	none
O=S(=O)(O)c1ccc2nc(-c3ccccc3)[nH]c2c1	none (no result: LmPK inhibitor, Cycloheximide cs, Shiga toxin inh)
O=C(O)c1nn2cc(CCO)cnc2c1Cl	Pf growth 48h inconclusive
CCCCC1(C)OC(=O)C(=Cc2c[nH]c3ccccc23)C(=O)O1 (stereo not drawn)	none
CCOC(=O)c1c(-c2ccccc2)oc2ccc(O)c(CN3CCCC3)c12	Pf growth 48h 1.9µM, Pf growth 96h 1µM
O=C(NCCCCc1ccccc1)c1cccc(Br)c1	Cycloheximide cs 15
Cc1ccccc1-n1cnc2c(sc3nc(N4CCOCC4)c4c(c32)CCCC4)c1=O	Pf growth 48h 10µM, Pf growth 96h inconclusive
CCCC1=Nc2cc(C(=O)N3CCCC3)ccc2Sc2ccc(C)cc21	Pf growth 48h 11.7µM
COC(=O)C1=C(C)NC2=C(C(=O)CCC2)C1c1cn(Cc2ccc(Br)cc2)nc1-c1ccccc1 (stereo not drawn)	Pf growth 48h 8.28µM, Pf growth 96h 13.1µM
CN(C)Cc1c(O)ccc2c3c(c(=O)oc12)CCCCC3	Pf growth 48h inconclusive (no result: Pf growth 96h)
CCCN(CC(=O)Nc1ccccc1C)C(=O)CCl	Pf growth 48h inconclusive, Pf growth 96h 1.7µM
COc1ccc(F)c(CN2CCCC(CO)(Cc3cccc(Cl)c3)C2)c1 (stereo not drawn)	none
Cc1ccc(NC(=O)C2CCCN(S(=O)(=O)c3c(C)noc3C)C2)cc1F (stereo not drawn)	Pf growth 48h inconclusive, Pf growth 96h 2.33µM
O=C(Nc1ccccc1)Nc1ccc(NC(=O)c2ccccc2O)cc1	none
Cc1cc(C(=O)N/N=C/c2ccc(O)c([N+](=O)[O-])c2)n[nH]1	none
CCN(CC(=O)Nc1ccc(N2CCOCC2)cc1)C(=O)Cc1ccccc1	none (no result: LmPK inhibitor, Cycloheximide cs, Shiga toxin inh)
O=C(NC1CCCCC1)N1CCCC(c2nc3ccccc3[nH]2)C1 (stereo not drawn)	Pf growth 96h 1.5µM
Cc1ccc2oc(=O)cc(CN3CCN(Cc4ccccc4)CC3)c2c1	Pf growth 48h inconclusive, Pf growth 96h inconclusive
COc1ccc(C(CNC(=O)c2ccc(S(=O)(=O)N3CCOCC3)cc2)N2CCCCC2)cc1 (stereo not drawn)	Pf growth 48h inconclusive
COc1ccc(C)cc1NC(=O)CSc1nnc(CC(=O)Nc2ccccc2C)n1C	none (no result: Pf growth 96h)
CCC(=O)N1CCN(c2ccc(NC(=O)COc3ccccc3Cl)cc2)CC1	Pf growth 96h 5.86µM (no result: Pf growth 48h)
CC(C)c1ccc(NC(=O)NC2(C(=O)NCc3cccnc3)CCCCC2)cc1	none
